# Reference: PubChem BioAssay
# Assays:
# PEG-3 [1] = target: PEG-3 (UniProt Q6IN02); test: inhibition of PEG-3 promoter-driven reporter – cell-based, HeLa, luciferase, CREF/GAPDH counter-screen panel, dose response (AID 624167); conditions: CREF/GAPDH counter-screens; HeLa PEG-Prom luciferase reporter, overnight, run 1, dose range 1, at 100 µM (top of the series) unless noted
# PEG-3 [2] = target: PEG-3 (UniProt Q6IN02); test: as above; conditions: CREF/GAPDH counter-screens; HeLa PEG-Prom luciferase reporter, overnight, run 2, dose range 1, at 100 µM (top of the series) unless noted
# Rat fibroblasts (CREF) [3] = test: as above; conditions: CREF/GAPDH counter-screens; run 1, dose range 1, at 100 µM (top of the series)
# Rat fibroblasts (CREF) [4] = test: as above; conditions: CREF/GAPDH counter-screens; run 2, dose range 1, at 100 µM (top of the series)
# [5] = target: Tumor necrosis factor receptor superfamily member 10B (Homo sapiens) (UniProt O14763); test: viability loss of caspase-8 NB7 cells with TRAIL – with/without TRAIL, luminescence panel, confirmation (AID 651596); conditions: NB7 neuroblastoma + caspase-8, TRAIL sensitization, NB7 Caspase-8, with TRAIL, mean of runs, at 10 µM, stronger effect = higher value
# Sequence of Tumor necrosis factor receptor superfamily member 10B (Homo sapiens) (O14763 whole entry, looked up): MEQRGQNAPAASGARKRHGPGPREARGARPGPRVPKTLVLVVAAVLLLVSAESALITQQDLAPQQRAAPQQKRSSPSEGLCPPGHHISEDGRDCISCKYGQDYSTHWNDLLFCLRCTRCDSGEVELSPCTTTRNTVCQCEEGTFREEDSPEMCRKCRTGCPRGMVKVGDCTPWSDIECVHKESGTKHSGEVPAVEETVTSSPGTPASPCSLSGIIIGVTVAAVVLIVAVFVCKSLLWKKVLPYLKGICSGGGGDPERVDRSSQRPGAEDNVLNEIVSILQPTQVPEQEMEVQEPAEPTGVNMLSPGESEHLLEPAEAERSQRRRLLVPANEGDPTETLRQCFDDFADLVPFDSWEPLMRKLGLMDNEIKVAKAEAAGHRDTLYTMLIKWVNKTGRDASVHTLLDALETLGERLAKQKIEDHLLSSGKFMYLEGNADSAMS
# [6] = as above; conditions: NB7 neuroblastoma + caspase-8, without TRAIL, NB7 Caspase-8, without TRAIL, mean of runs, at 10 µM
# Sequence of PEG-3 (Q6IN02 whole entry, looked up): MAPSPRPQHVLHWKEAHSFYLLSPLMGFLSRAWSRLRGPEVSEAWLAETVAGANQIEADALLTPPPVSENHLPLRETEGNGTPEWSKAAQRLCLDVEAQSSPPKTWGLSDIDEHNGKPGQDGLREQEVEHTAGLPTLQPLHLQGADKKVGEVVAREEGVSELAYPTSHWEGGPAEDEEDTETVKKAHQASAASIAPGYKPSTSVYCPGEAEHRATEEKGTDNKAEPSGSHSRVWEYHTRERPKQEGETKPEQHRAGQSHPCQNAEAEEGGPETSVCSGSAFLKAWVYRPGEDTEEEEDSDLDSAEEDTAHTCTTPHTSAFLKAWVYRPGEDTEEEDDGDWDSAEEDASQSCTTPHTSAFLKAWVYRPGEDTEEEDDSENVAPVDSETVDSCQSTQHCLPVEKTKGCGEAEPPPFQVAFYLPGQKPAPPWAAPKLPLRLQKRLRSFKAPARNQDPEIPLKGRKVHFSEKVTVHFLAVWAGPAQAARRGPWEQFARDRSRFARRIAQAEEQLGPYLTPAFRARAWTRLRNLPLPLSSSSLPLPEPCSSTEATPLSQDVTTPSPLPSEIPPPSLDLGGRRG
Compound,inhibition (PEG-3 [1]) [%],inhibition (PEG-3 [2]) [%],inhibition (Rat fibroblasts (CREF) [3]) [%],inhibition (Rat fibroblasts (CREF) [4]) [%],activity [5] [%],activity [6] [%]
COC1=CC(=O)c2c(ccc3ncnc(N)c23)C1=O,102,99,101,100,,
CCOC(=O)c1c(SCCN2CCCCC2)n(-c2ccccc2)c(=S)n(-c2ccccc2)c1=O,97.7,102,90.4,94.6,,
Cc1ccc(C(=O)CN2C(=O)c3ccccc3S2(=O)=O)cc1,93.5,92.4,87.2,87.5,,
OCCNc1c2ccccc2nc2ccccc12,99.6,98.1,73.9,94.8,,
CCCC(=O)NC(c1ccc(Cl)cc1)c1ccc2cccnc2c1O (stereo unspecified),99.9,98.7,12.3,28.1,,
O=C(NNC(=O)c1cccnc1SCc1cccc([N+](=O)[O-])c1)c1ccccn1,65.1,56.6,46.9,42.9,,
Cc1cc(NC(c2cccnc2)c2ccc3cccnc3c2O)no1 (stereo unspecified),63.9,74,59.7,94.9,,
O=c1c2ccccc2sc2nc(CCl)nn12,102,102,-2.66,33.8,,
O=C(c1ccco1)N1CCN(C(c2ccccc2Cl)c2nnnn2Cc2cccs2)CC1 (stereo unspecified),63,44.9,-23.5,-17.6,,
CCc1ccc(/C=C2\SC(=S)N(CCCC(=O)Nc3cc(C)on3)C2=O)cc1,80,87.3,29.1,27.4,,
Cc1cc(C)c2c(N)c(C(=O)Nc3ncc(C)s3)sc2n1,90.9,98.2,99.2,98.9,,
COc1ccc(OCc2cccc(C(=O)O)c2)cc1,98.7,102,90.9,89.6,62.9,55.2
NC(C(=O)O)C1ON=C(Cl)C1O (stereo unspecified),41.4,43.8,-3.88,9.67,82.5,88.3
